# Assay outcomes from PubChem BioAssay.
# Dicer inh = human Dicer pre-microRNA cleavage inhibition; Q9UPY3; cat-ELCCA pre-miR-21 Dicer processing, chemiluminescence; active compounds read high; z-score at 25 µM; actives 6% (n = 47,000); AID 1347074; in the data active = z-score above about 3, passing the limit was not always enough;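 also: plate controls were vehicle for no effect and no enzyme for full effect; higher signal means more uncleaved substrate so more Dicer inhibition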
# The depositor's hits bear a star. This is one part of a sample in which hits are shown more often than they occur.
SMILES,Dicer inh
COc1ccc(-c2noc(COc3ccc(C(C)C)cc3)n2)cc1OC,0.36
NC(=S)N/N=C/Cc1nnnn1-c1ccc(-c2ccccc2)cc1,3.21*
CC1=NN(c2ncnc3sc4c(c23)CCCC4)C(=O)C1,-1.24
Cc1ccc(C2CC(C(F)(F)F)n3ncc(C(=O)Nc4ccc5c(c4)OCO5)c3N2)cc1 (stereo not drawn),0
COc1ccc(-c2c(C(F)(F)F)oc3cc(O)cc(O)c3c2=O)cc1,5.28*
COc1ccc(-c2cc(C(F)F)n3ncc(C(=O)N4CCCC4)c3n2)cc1,-2.37
Cc1nc(C(F)(F)F)nc(NNC(=O)Nc2ccccc2)c1C,0.43
Cc1ccc(S(=O)(=O)N/N=C/c2nccs2)cc1,-1.24
COC(=O)c1c(C)nc(C)c(C(=O)OC)c1-c1csc(S(=O)(=O)N2CCCC2)c1,0.16
Cc1ccc2nc3c(cc2c1)c(=O)n(C)c1c3c(=O)n(-c2ccccc2)c(=O)n1-c1ccccc1,-1.36
Fc1ccc(NC(=S)N2CCN(c3ncnc4sccc34)CC2)c(F)c1,1.8
CCOc1ccc2nc(NC3=NCN(CCCN4CCOCC4)CN3)nc(C)c2c1,3.75*
CCCOC(=O)COc1ccc2c(=O)c(Oc3cc(C)c(Cl)c(C)c3)coc2c1,-0.45
CCS(=O)(=O)c1ccc(O)c(NC(=O)c2cccs2)c1,1.18
COc1ccc(S(=O)(=O)NC2CCSC2=O)cc1 (stereo not drawn),3.67*
COC(=O)c1ccc2c(c1)N(C)S(=O)(=O)c1cnc(SCC(=O)Nc3ccccc3)nc1-2,5*
COc1ccc(NS(=O)(=O)c2ccc(F)cc2)cc1OC1CCCC1,-0.39
O=C(NCc1ccco1)c1cc2n(n1)C(C(F)(F)F)CC(c1ccc3c(c1)OCO3)N2 (stereo not drawn),3.79*
COC(=O)c1sc(C(F)(F)F)c(-c2ccccc2)c1S(=O)(=O)Nc1ccccc1C,-0.05
C=C1SC(Nc2ccc(C)cc2C)=NC1(C)C,-1.66
Cn1nc(C(F)(F)F)cc1OC(=O)c1ccccc1Cl,-0.32
CC(C)Sc1n[nH]c(=O)n1C(C)C,-1.24
O=c1sc(-c2ccccc2)ncc1-c1ccccc1,-0.08
FC(F)(F)c1nnc2scc(-c3ccc(Cl)cc3)n12,-0.77
Cc1nc2c(cnn2-c2ccccc2)c(=O)o1,-1.39
SMILES,Dicer inh
COc1ccc(-c2nc(N(C)c3ccccc3)[nH]c(=O)c2C#N)cc1,-0.19
CCOC(=O)c1c(C)oc(-c2ccc(Cl)cc2)c1S(=O)(=O)NCc1ccccc1,-0.59
COc1sc(/C=N/O)cc1Br,-1.11
CC(=O)NS(=O)(=O)c1ccc(N=Cc2ccccc2O)cc1,0.82
Cc1cc(C)c(S(=O)(=O)Nc2ccc(O)cc2)c(C)c1,1.44
C#CC(C)(C)NC(=O)c1cccnc1Oc1ccccc1,-0.46
CN1CNc2c(c(=O)n(C)c(=O)n2C)C1,-2.45
c1ccc(C2Nc3cccc4cccc(c34)N2)cc1,6.15*
COc1ccc(OS(=O)(=O)c2sc3ccc(Cl)cc3c2C)cc1,-0.64
Cc1ccc(Cc2nc3ccccc3[nH]2)cc1,-0.64
C=C(C)CC1C(=O)N(S(=O)(=O)c2ccc(Cl)cc2)N=C1C (stereo not drawn),-1.62
COc1ccc(OC)c(C2CC(=O)Nc3nc(N)[nH]c(=O)c32)c1 (stereo not drawn),0.6
CN(C)/C=C/C(=O)c1ccc(-c2cc(C(F)(F)F)cc(C(F)(F)F)c2)o1,-0.92
COc1ccc(OC)c(C2Oc3c(OC)cccc3C3CC(c4ccccc4O)=NN32)c1 (stereo not drawn),0.8
Oc1ccccc1-c1ccnc2cc(-c3ccccc3)nn12,4.43*
CN(C)C(=O)N1CCN(C(=O)c2ccco2)CC1,3.09*
COCc1nnc(NC(=O)c2ccco2)s1,0.86
OCCSc1nnnn1-c1ccccc1,-1.28
CC1=C(C(=O)OC(C)C)C(c2cccs2)C2=C(CC(c3ccccc3)CC2=O)N1 (stereo not drawn),2.59
CSC1=C(C#N)C(=O)NC(c2ccccc2O)S1 (stereo not drawn),-0.17
O=C(CC1(O)C(=O)N(CCc2ccccc2)c2ccc(Br)cc21)c1ccc2c(c1)OCO2 (stereo not drawn),4.07*
COc1ccc(O)c(C2=NN3C(C2)c2cccc(OC)c2OC3c2ccc(OC)c(O)c2)c1 (stereo not drawn),0.58
Cc1cc(OCc2ccccc2)ccc1[N+](=O)[O-],-0.43
Cc1sc2nc(C)n(/N=C/c3ccc4c(c3)OCO4)c(=O)c2c1C,6.39*
C=CCOc1ccc(/C(O)=C2/C(=O)C(=O)N(CCOC)C23C(=O)N(CC)c2ccccc23)cc1 (stereo not drawn),-0.44
SMILES,Dicer inh
CCCCn1c(=O)c(C)c(C)c2ccccc21,-1.26
CC(C)(C)C(=O)n1cc2c(n1)-c1cc(Cl)ccc1SC2,-0.31
COc1ccc(C2C(C#N)=C3N=C(N)c4ccccc4N3C3=C2C(=O)CCC3)cc1 (stereo not drawn),1.51
N#CC1=C2N=C(N)c3ccccc3N2C2=C(C(=O)CCC2)C1c1ccc(Cl)cc1 (stereo not drawn),2
Cc1ccc(N2C(=O)C3ON(c4ccccc4)C(c4ccncc4)C3C2=O)cc1Cl (stereo not drawn),0
COc1ccc(NC(=O)c2sc3nc4c(cc3c2N)C(=O)CCC4)cc1,-1.68
COCCOC(=O)C1=C(C)NC2=C(C(=O)CCC2)C1c1cc(Br)c(O)c(OC)c1 (stereo not drawn),-0.65
Cc1cc(C)c2c(c1)-c1cc(C)nn1C(c1cccc(O)c1)N2 (stereo not drawn),1.25
O=C(NC1CC1)c1cc2n(n1)C(C(F)(F)F)CC(c1ccco1)N2 (stereo not drawn),-0.56
O=C1C(Oc2ccccc2)C(c2ccc3c(c2)OCO3)N1CCc1ccc(F)cc1 (stereo not drawn),1.16
COC(=O)c1cc(NC(=O)c2nc3ncccn3n2)cc(C(=O)OC)c1,-1.49
O=c1c2cnn(-c3ccccc3)c2ncn1/N=C/c1ccc(Cl)cc1,0.07
COc1ccc(C2Oc3c(OC)cccc3C3CC(c4cc(OC)ccc4O)=NN32)c(OC)c1 (stereo not drawn),2.82
COc1ccc(-c2nc3sc4c(c3c(=O)[nH]2)CCCC4)cc1OC,5.08*
Nc1ncc(-c2nnnn2-c2ccc(F)cc2)c(C(F)(F)F)n1,1.75
CCOC(=O)C(NC(=S)SC)C(=O)OCC,-0.58
CCOC(=O)c1ccsc1NC(=O)c1ccc(C(F)(F)F)cc1,0
CCOC(=O)NC(=S)N1CCOCC1,1.05
COc1ccc(Br)c(C(=O)Nc2cc(C)cc(Cl)c2)c1,-1.38
CC(C)(C)S(=O)(=O)C/C(N)=N/OS(=O)(=O)c1ccc(Cl)c(Cl)c1,-1.31
COc1ccccc1Nc1cccccc1=O,2.68
NC(=O)CN1C(C(=O)c2ccccc2)=C(NCc2ccccc2)c2ccccc2S1(=O)=O,0.71
O=C(Nc1ccc(F)cc1)Nc1nc2ccccc2s1,0.83
O=c1c(NC2CCCCC2)c(NC2CCCCC2)c1=O,5.91*
CCOC(=O)C1CCN(S(=O)(=O)c2ccc3c(c2)OCCO3)CC1,-0.02
SMILES,Dicer inh
COC(=O)CNS(=O)(=O)c1ccsc1C(=O)OC,-0.99
COc1ccc(O)c(C2=NN3C(C2)c2ccccc2OC3c2ccccc2)c1 (stereo not drawn),8.34*
C/C(=N\Nc1c(Cl)cc(Cl)cc1Cl)c1cc(F)ccc1O,2.14
CCOc1ccc2oc(C)c(C(=O)OCCOC)c2c1,0.72
COc1ccccc1OCc1nc(-c2ccc(Cl)cc2)no1,0.24
O=C(CSc1nnc(-c2ccccc2)o1)c1ccccc1,-1.12
